This is part of a sample that, as a whole, favours compounds with a hit. Of some 83,000 tested, about 20% had one in any assay.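 Cell lines were cultured in 96-well plates, exposed to a single compound concentration, and assessed for percent growth 48 hours later.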 Calls of active or inactive are those of the source. The calls were made as follows: active = growth percent below 10; inactive = the rest.
Test system: MDA-MB-468 breast
Test: NCI-60 one-dose screen, 48 h (100 = growth as untreated, 0 = no growth, -100 = all killed)
Details: 10 µM unless noted

Row | Compound | growth
1 | CCOC(=O)c1c(NCC(=O)Nc2cccc([N+](=O)[O-])c2)sc(C(C)=O)c1C | -22.5% (active)
2 | COc1ccc(C/C(C)=C(\c2ccc(Cl)cc2)c2ccc(OCCN3CCCCC3)cc2)cc1 | 98.2% (inactive)
3 | COc1ccc(N)c(S)c1 | 97.3% (inactive)
4 | COc1cc(N=Nc2cc(S(=O)(=O)O)cc3cc(S(=O)(=O)O)cc(O)c23)c(C)cc1N=Nc1c(S(=O)(=O)O)cc2cc(Nc3ccccc3)ccc2c1O | 115% (inactive)
5 | COc1ccc(C(=O)CSc2nc(-c3cc(OC)ccc3OC)cc(-c3ccc(Cl)cc3)c2C#N)cc1 | 25.8% (inactive)
6 | COc1cc(-c2nc(-c3nnc(-c4cccnc4)o3)c3ccccn23)cc(OC)c1OC | 104% (inactive)
7 | CC(C)C(/C=C/c1[nH]ncc1-c1cc(Cl)ccc1O)N1CCOCC1 (stereo not given) | 84.9% (inactive)
8 | COc1ccc2c(CCCC(c3ccccc3)c3ccccc3)c3[n+](cc2c1OC)CCc1cc2c(cc1-3)OCO2 | -73% (active)
9 | NC1=C(Cl)C(=O)c2ccc(S(N)(=O)=O)cc2C1=O | -92.4% (active)
10 | COc1cc(-c2nn(-c3ccc(Br)cc3)cc2CO)ccc1O | 96.1% (inactive)
11 | O=C(CCN1CCCC1)Nc1ccc2c(NCc3ccccc3)c3ccccc3nc2c1 | -37.1% (active)
12 | C=C1SC(=Nc2c(C)cccc2C)N(c2nc(Cl)nc(Cl)n2)C12CCCCC2 | 101% (inactive)
13 | CCCCCCC(C)N(CC(C)(C)O)C(=O)c1ccc([N+](=O)[O-])cc1 (stereo not given) | 96.1% (inactive)
14 | C[n+]1c(/C=C/c2c[nH]c3ccccc23)ccc2ccccc21 | 23% (inactive)
15 | NNc1ccccc1C(=O)O | 102% (inactive)
16 | Cc1ccc2c(c1)Nc1ccc(C)cc1C2(C)C | 101% (inactive)
17 | O=C1/C(=C\c2ccc(F)cc2)CN(C(=O)c2ccccc2)C/C1=C\c1ccc(F)cc1 | 5.47% (active)
18 | O=C(C[N+](=O)[O-])c1ccc(Cl)cc1 | 112% (inactive)
19 | Cc1cc(NCCN(C(C)C)C(C)C)nc(/N=C(\N)Nc2ccc(Cl)c(C(F)(F)F)c2)n1 | -98.6% (active)
20 | Cn1cc(-c2nn3cc(-c4cccs4)nc3s2)c2cc(F)ccc21 | 44.4% (inactive)

Row | Compound | growth
21 | O=C1Nc2ccc(Br)cc2C1=O | 109% (inactive)
22 | CCN1C(=O)N(CC)C2C1NN=c1s/c(=C\c3cccc([N+](=O)[O-])c3)c(=O)n12 (stereo not given) | 3.95% (active)
23 | CN1C(=O)/C(=C/c2ccc(C(=O)Nc3ncc(Cc4ccc(Cl)cc4)s3)cc2)SC1=S | 25.2% (inactive)
24 | O=S(=O)(Nc1ccc(I)c(Cl)c1)c1ccc(-c2cnc(C3CC3)o2)cc1 | -9.49% (active)
25 | COC1(OC)C2(Cl)C(Cl)=C(Cl)C1(Cl)C1COCC12 (stereo not given) | 87% (inactive)
26 | Cc1cc(N[C@@H]2CCC[C@H](Nc3ccnc4cc(Cl)ccc34)C2)nc(N2CCCCCC2)n1 | -65.8% (active)
27 | Clc1ccc(Nc2nccc(Nc3ccc4[nH]ncc4c3)n2)cc1 | 33.6% (inactive)
28 | C=C1CC[C@@H]2[C@](C)(COC(C)=O)[C@H](OC(C)=O)CC[C@@]2(C)[C@@H]1CC(NCc1ccc(F)cc1)C1=CCOC1=O (stereo not given in full) | 27.5% (inactive)
29 | C=C1C(=O)O[C@H]2[C@H]1CC/C(CNC(=O)/C=C/c1cc(OC)c(OC)c(OC)c1)=C\CC[C@@]1(C)O[C@@H]21 | -57.6% (active)
30 | Nc1c(Br)cc2c(c1Br)Cc1cc([N+](=O)[O-])ccc1-2 | -54.8% (active)
31 | CCCCCCCCCCCCCC[n+]1cccc(C(N)=O)c1 | -59.9% (active)
32 | O=C(Nc1cccc([N+](=O)[O-])c1)c1cccc(C(=O)Nc2cccc([N+](=O)[O-])c2)c1 | 67.1% (inactive)
33 | ClC1=C(Cl)C(Cl)=C(Cl)C1=Cc1ccccc1 | -80.7% (active)
34 | N#C/C(=C\c1ccc(-c2ccc(Br)cc2)o1)c1nc(-c2ccco2)cs1 | -26.8% (active)
35 | CC/C(=C(\CC)c1ccc(OCC[N+](C)(C)C)cc1)c1ccc(OC)cc1 | 2.58% (active)
36 | C=C1C(=O)O[C@H]2[C@H]1CC/C(COC(=O)NCc1cc(OC)cc(OC)c1)=C\CC[C@@]1(C)O[C@@H]21 | 10.2% (inactive)
37 | O=c1[nH]c2ccc(Cl)cc2c2ccccc12 | 68.1% (inactive)
38 | CC1(C)CC(=O)C2=C(C1)N(c1ccc(OC(F)(F)F)cc1)C(N)=C(C#N)C2c1ccc(Br)cc1F (stereo not given) | 55.7% (inactive)
39 | CC(C)C(=O)Nc1ccc(-c2nc(-c3cccc(OCCN4CCOCC4)c3)c(-c3ccnc(Br)c3)[nH]2)cc1 | 23.2% (inactive)
40 | Cc1ccc(S(=O)(=O)NC(CCC(=O)Nc2ccccc2)C(=O)Nc2ccccc2)cc1 (stereo not given) | -20.6% (active)
